Screens as filed in PubChem BioAssay.
IMPase Li inh: cell-permeable IMPase inhibitors with lithium potentiation; CHO-M1 cells, IP1 TR-FRET (IP-One), carbachol + lithium; Potency, µM (titrated, usually from 59.4 µM), inactives show top-dose activity, negative = IMPase inhibition, usual class: inhibitors; 210,000 tested, 0.35% active; AID 1457;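 also: IP1 builds up when IMPase is blocked and the TR-FRET signal falls; potency is read from the fitted curve at half-maximal effect; plate controls were basal vehicle for no effect and high inhibitor control for full effect; nearly all actives have a fitted effect of over 50% in size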
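CHO cells stably expressing M1 receptor (2000/well, cultured 16–30 h) treated 30 min at 37C with compound plus low lithium. Cytosolic IP1 by TR-FRET (665/620 ratio and 620 channel) after 10 min lysis; AC50 by Hill fit.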
IMPase inh: IMPase inhibition in cells | P97697 | CHO-M1 cells, IP1 accumulation, HTRF TR-FRET ratio | inhibition (IP1 accumulation), % at 46.1 µM | 120,000 tested, under 10 active | AID 901; active = well fitted curve in the direction sought with a large enough effect in the signal ratio, not every such curve was filed as active; inconclusive = small, poorly fitted or top-dose-only effect, or a change in a side signal; inactive = no such curve, though single readings can be large or run the other way; the % refers to the signal ratio;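 also: cells stimulated with carbachol in lithium chloride buffer; plate controls were DMSO basal wells for no effect and reference inhibitor wells for full effect; higher means more IMPase inhibition seen as more IP1 and lower FRET ratio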
Target sequence (P97697 whole entry, looked up): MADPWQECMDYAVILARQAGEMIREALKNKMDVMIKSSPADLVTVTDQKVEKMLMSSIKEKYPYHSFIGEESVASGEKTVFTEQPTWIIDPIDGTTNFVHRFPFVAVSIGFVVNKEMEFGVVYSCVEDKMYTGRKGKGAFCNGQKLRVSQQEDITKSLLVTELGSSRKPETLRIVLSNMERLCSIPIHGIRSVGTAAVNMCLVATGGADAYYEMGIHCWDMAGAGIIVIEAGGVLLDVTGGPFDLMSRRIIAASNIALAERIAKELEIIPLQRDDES
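Cellular IMPase inhibition is scored as a rise in cytosolic IP1, detected by competitive TR-FRET between d2-labelled IP1 and a europium anti-IP1 antibody. M1-expressing CHO cells were stimulated with carbachol for 30 min at 37C, with lithium (50 mM LiCl) present in the buffer.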
ALOX12 inhib: 12-hLO (ALOX12) enzyme inhibition; Potency, µM (highest dose often 57.1 µM), for the others: at the highest dose activity change, negative = inhibition, actives largely listed as inhibitors; AID 1452; 150,000 tested, 0.12% active; P18054; purified 12-hLO, xylenol orange hydroperoxide absorbance; also: potency is read from the fitted curve at half-maximal effect; nearly all actives have a fitted effect of over 55% in size
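Purified human 12hLO (150 nM final) was preincubated with compounds for 15 min at room temperature in 25 mM Hepes pH 7.0, 0.01% Triton X-100, then reacted with 40 uM arachidonic acid for 30 min. Hydroperoxide was detected with ferrous iron/xylenol orange.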
PNC assembly inh: perinucleolar compartment assembly inhibition. PC3M PTB-GFP, PNC prevalence imaging, 16 h; active compounds read low. activity change (PNC), negative = inhibition, % at 10 µM. 140,000 tested, 3.1% active. AID 2417;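 active = readout at or below -70, meaning at least 70% loss of cells showing the perinucleolar compartment, a nuclear body marking cancer cells; inconclusive = readout between -30 and a set limit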;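 also: plate controls were DMSO wells for no effect and camptothecin positive control wells for full effect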
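Read-out is percentage of cells bearing a perinucleolar compartment, from automated 20x imaging of fixed, Hoechst-stained PC3M PTB-GFP cells. Cells were seeded 4 h, then exposed 16 h to compound (23 nl of library stock) in duplicate plates.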
HPGD block: HPGD (human) dehydrogenase inhibition. purified HPGD, NADH fluorescence kinetic, PGE2 substrate. AID 894. P15428. Potency, µM, inactives show at the top dose activity change, negative = inhibition, hits mostly inhibitors. 150,000 tested, 4.3% active; active = well fitted inhibition curve with a large enough effect, not every such curve was filed as active; inconclusive = small, poorly fitted or top-dose-only effect, or another doubt; inactive = no such curve, though single readings can be large or run the other way; also: potency is read from the fitted curve at half-maximal effect
Target sequence (P15428 whole entry, looked up): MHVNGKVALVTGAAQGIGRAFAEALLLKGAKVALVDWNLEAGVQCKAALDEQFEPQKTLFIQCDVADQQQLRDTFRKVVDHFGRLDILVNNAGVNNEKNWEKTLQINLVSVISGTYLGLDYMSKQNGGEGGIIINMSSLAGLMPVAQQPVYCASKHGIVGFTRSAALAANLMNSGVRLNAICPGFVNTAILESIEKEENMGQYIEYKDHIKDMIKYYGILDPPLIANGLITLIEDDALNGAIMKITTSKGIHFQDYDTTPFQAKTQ
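20 nM HPGD preincubated 15 min at room temperature with compound in 50 mM Tris-HCl pH 8, 0.01% Tween 20. Started with 1 mM NAD+ and 30 uM prostaglandin E2; NADH fluorescence (360/450 nm) read 5 times over 30-s intervals, last minus first.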
15-hLO-2 inh: inhibitors of human 15-lipoxygenase 2 (ALOX15B). Potency, µM (series often up to 57.1 µM), without a hit: at the top dose activity change, negative = inhibition, actives largely listed as inhibitors. purified 15hLO-2, xylenol orange hydroperoxide absorbance. O15296. 110,000 tested, 0.56% active; also: potency is read from the fitted curve at half-maximal effect; nearly all actives have a fitted effect of over 60% in size
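Enzyme 50 nM, AA 45 uM, 25 mM Hepes pH 7.5 + 0.01% Triton X-100; cpd preinc 15 min RT, rxn 90 min RT; stop/detect with 200 uM XO + 300 uM Fe(II) in 50 mM H2SO4, 30 min; A573/A405.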
* hit, by the source's call; ? = inconclusive; / = no result given; [ ] = remark or other dose. Rows were chosen to be rich in hits. Some 5.4% of all compounds tested hit in one or more screens of this group. Unless noted, calls follow the shape of the dose curve; as a rule, active = well fitted curve in the direction sought with a large enough effect; inconclusive = small, poorly fitted or top-dose-only effect, or another doubt; inactive = no such curve, though single readings can be large; an effect the other way counts as inactive or inconclusive. Unless noted, % is scaled to controls: 0 for no effect and ±100 for the full control effect.

SMILES | IMPase Li inh | IMPase inh | ALOX12 inhib | PNC assembly inh | HPGD block | 15-hLO-2 inh
CSc1cccc(NC(=O)Cn2cccc2)c1 | -21%[38.3 µM] | -8 | -1% | -8 | 14µM* | ?
COc1ccc(C(=O)Nc2ccc3oc(-c4cc(Cl)ccc4Cl)nc3c2)cc1Br | / | -4 | / | / | / | /
Fc1ccc(NCc2nnc(SCc3nnc(-c4ccccc4)o3)n2Cc2ccccc2)cc1 | 1%[38.3 µM] | 6 | -7% | -14 | 28µM* | -8%
O=C(Oc1ccc2ccccc2c1Cl)N1CCCC1 | 8%[38.3 µM] | -5 | -5% | -89* | -9% | -13%
COc1ccc(/C=C/C(=O)Nc2ccc(OC)cc2[N+](=O)[O-])cc1 | 6% | 1 | 2% | -11 | -4% | /
COc1cccc(/C=N/Nc2ncnc(Cl)c2N)c1O | 7% | / | -2% | ? | -10% | /
O=C(O)c1nc(-c2ccccc2)[nH]c1C(=O)O | -3% | / | -5%[11.4 µM] | / | -13% | 0%[11.4 µM]
COc1cc(OC)c(-c2c3cc(O)c(=O)cc-3oc3cc(O)c(O)cc23)cc1OC | 5% | 18 | -21% | -27 | 16µM* | /
CCN(CC)S(=O)(=O)c1ccc(Cl)c(NC(=O)c2ccc(C#N)cc2)c1 | 3% | / | -1% | -97* | 2% | /
CNC(=O)C(Sc1nc(C)nc2c1oc1ccccc12)C(C)=O (centres undefined) | 4.5µM* | -25 | -14% | -2 | -24% | -6%
COc1ccc(-c2[nH]c(-c3cccc(OC)c3)nc2SCC(=O)Nc2ccc3c(c2)OCO3)cc1 | / | 3 | / | / | / | /
FC(F)(F)c1cc(NC(=S)N2c3ccccc3-n3cccc3[C@H]2c2cccnc2)cc(C(F)(F)F)c1 | 6% | / | -9%[11.4 µM] | / | ? | -5%[11.4 µM]
Cn1c(=O)oc2cc(S(=O)(=O)N3CCCC(C(=O)N4CC=C(c5ccccc5)CC4)C3)ccc21 (centres undefined) | 15%[38.3 µM] | 10 | 0% | ? | 14µM* | -10%
Cn1c(=Nc2ccccc2)sc2ccccc21 | 25%[38.3 µM] | 2 | 3% | 3 | -29% | 14%
CN(CC(=O)O)Cc1c[nH]c2ccccc12 | -6% | / | 7%[11.4 µM] | / | -2% | 2%[11.4 µM]
Nc1cc(N)nc(SCC(=O)N2CCCCC2)n1 | -1%[38.3 µM] | -10 | 4% | 35 | 28µM* | -1%
Cc1ccc(-c2nnc3sc(C4COc5ccccc5O4)nn23)cc1 (centres undefined) | 8%[38.3 µM] | 9 | -10% | -26 | -28% | 19%
CCCOc1ccc(C(=O)NC(C)C(=O)O)cc1 (centres undefined) | 13%[38.3 µM] | 1 | -10% | -106* | -9% | -7%
Cc1nn(-c2ccccc2)c2[nH]c(=O)c(CNc3ccc(N4CCOCC4)cc3)cc12 | -11%[38.3 µM] | 7 | ? | -13 | -10% | 16µM*
CC1(C)O[C@@H]2[C@@H](O1)C(c1ccccc1)(c1ccccc1)OP(=O)(O)OC2(c1ccccc1)c1ccccc1 | -4% | / | / | / | 2% | /
c1ccc(CN2CCN(c3nc(NCc4ccco4)c4ccccc4n3)CC2)cc1 | 46%[38.3 µM] | 10 | -20% | -7 | -25% | 31%
CCCCCCC1CC(CCc2nc(=S)[nH][nH]2)C(=O)O1 (centres undefined) | -1% | / | -2% | ? | 16µM* | /
Cc1nc(N2CCC(C)CC2)c2oc3ccccc3c2n1 | 19%[38.3 µM] | 12 | -13% | 4 | -8% | 24%
O=C(Nc1ccc(C(=O)N2CCOCC2)cc1)c1cccs1 | 4%[38.3 µM] | -1 | -2% | -12 | 14µM* | -7%
N/C(=N\OC(=O)c1ccc(Cl)cc1Cl)c1ccccc1 | 13%[38.3 µM] | 2 | -10% | -9 | 14µM* | -4%
SMILES | IMPase Li inh | IMPase inh | ALOX12 inhib | PNC assembly inh | HPGD block | 15-hLO-2 inh
COc1ccc2nc(SCC(C)=O)c(C#N)cc2c1 | 14% | / | 6% | ? | -20% | /
CCOC(=O)c1ccc([N+](=O)[O-])cc1NC(C)=O | 3% | / | -2% | -92* | 4% | /
C/C(=N/O)[C@@H]1C[C@H](CC(=O)O)C1(C)C | -12% | / | -6%[11.4 µM] | / | -9% | -6%[11.4 µM]
O=C(CC1Sc2ncnn2C1=O)Nc1ccc(Cl)cc1 (centres undefined) | 3% | / | / | / | / | /
Cc1oc(=O)c(NC(=O)c2cccc(Cl)c2)cc1C(=O)c1ccccc1 | 1%[38.3 µM] | 3 | -21% | 40 | 32µM* | -27%
Cc1nnc(N2C(=O)C(O)=C(C(=O)c3ccco3)C2c2ccc(F)cc2)s1 (centres undefined) | ? | ? | 15% | -13 | -7% | -15%
CCOC(=O)C(O)(CC(=O)c1ccc(OC)cc1)C(F)(F)F (centres undefined) | 11% | 15 | 2% | -81* | -4% | /
CCN(CC)c1ccc(NS(=O)(=O)c2ccc3c(c2)oc(=O)n3C)c(C)c1 | 16%[38.3 µM] | 4 | -26% | 21 | 13µM* | -7%
CN(C)CCNc1c(N)c(=O)oc2ccccc12 | 32% | / | / | / | / | /
O=C(NCC1CCCO1)c1cc(-c2ccccc2)on1 (centres undefined) | 12%[38.3 µM] | 7 | -2% | ? | ? | 4%
Cc1ccc(/C=C/C(=O)N2CCN(S(=O)(=O)c3c(C)c(C)cc(C)c3C)CC2)o1 | 9% | 12 | -15% | 14 | 25µM* | /
Cc1nc(NCCO)c2nc(-c3ccccc3)n(CCCN(C)C)c2n1 | -8% | / | 1% | / | ? | -1%
CC(NC(=O)c1ccc(F)cc1)C(c1cccs1)N1CCN(C)CC1 (centres undefined) | -7% | -8 | 11% | -116* | -12% | /
COc1cc(C(=O)NCC(c2ccco2)N(C)C)cc(OC)c1OC (centres undefined) | -2% | -7 | 0% | 8 | -18% | /
CCCCCCCN | -24% | / | -2% | / | -4% | -5%
Cc1ccccc1Nc1c(N)c(=O)oc2ccccc12 | 7%[38.3 µM] | ? | -6% | ? | 16µM* | 1%[11.4 µM]
Cc1ccc(Cl)cc1Nc1nc2ccccc2c2nncn12 | / | 9 | / | / | / | /
CCc1ccc2c(c1)c1nc(C)sc1n2CC | 15%[38.3 µM] | 12 | ? | 56 | 28µM* | -12%
CCCc1nc2c(nnn2Cc2ccccc2)c(=O)[nH]1 | 31%[38.3 µM] | 8 | -4% | -14 | -26% | 0%
CCCCC(=O)NCCc1c(Cc2ccccc2)[nH]c2ccccc12 | 14% | 8 | -6% | / | 16µM* | 2%
CCOc1ccccc1Nc1cc(C)nc2nnnn12 | -9% | / | / | / | / | /
CCc1nc(SCc2ccc(Cl)cc2)n[nH]1 | 6% | / | / | / | / | /
CCOc1ccc(C(=O)Nc2ccc(-c3cc4ccccc4oc3=O)cc2)cc1Br | / | -6 | / | / | / | /
NC1=NC(c2cccc(Cl)c2)n2c(nc3ccccc32)N1 (centres undefined) | / | -6 | / | / | / | /
CCOC(=O)Cc1cc(=O)n2[nH]c(-c3ccc(Cl)cc3)cc2n1 | -1%[38.3 µM] | 1 | -2% | ? | -21% | -2%
